Assay results reported in PubChem BioAssay (NCATS).
Where “and” joins values, the source holds several entries; their conditions need not be identical. Identical values can stand only once. Records with an inconclusive call do not appear. Entries that show only a call come without a potency. Calls of active or inactive are those of the source. Calls follow the shape of the dose curve; as a rule, active = well fitted curve in the direction sought with a large enough effect; inconclusive = small, poorly fitted or top-dose-only effect, or another doubt; inactive = no such curve, though single readings can be large; an effect the other way counts as inactive or inconclusive.

Assays:
[1] = MultiTox-Fluor Cytotoxicity Assay - LYMP1-002 - Live Cells (AID 955);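 also: cells exposed to compound for 16 hours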
Method in brief: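 Cytotoxicity in the human lymphoblastoid line LYMP1-002 is measured as loss of live-cell protease activity after 16 h treatment in complete culture medium. AC50 is derived from Hill-equation fits of qHTS concentration-response data.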

[2] = MultiTox-Fluor Cytotoxicity Assay - LYMP1-003 - Live Cells (AID 962);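 also: cells exposed to compound for 16 hours at 37 °C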
Method in brief: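 Cells plated at 2500 per well and incubated 5 hr; compounds added and incubated 16 hr at 37 C; MultiTox-Fluor reagent added for 60 min at room temperature; fluorescence of liberated AFC measured at 405/510 nm.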

[3] = Cell Viability - LYMP1-003 - Assay at 24 hr (AID 963)
Method in brief: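 Acute toxicity in LYMP1-003 lymphoblastoid cells: 24 hr compound treatment at 37 C, ATP measured with CellTiter-Glo after 30 min at room temperature. AC50 derived by fitting the Hill equation to qHTS titrations.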

[4] = Cell Viability - LYMP1-003 - Assay at 40 hr (AID 964); also: nearly all actives have a fitted effect of over 60% in size
Method in brief: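 This qHTS cytotoxicity screen treats human lymphoblastoid cells (LYMP1-003) with compounds for 40 hr and quantifies cellular ATP via luciferase luminescence.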

[5] = Cell Viability - LYMP2-003 (AID 965);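 also: cells exposed to compounds for 24 h before reading; nearly all actives have a fitted effect of over 50% in size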
Method in brief: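 CellTiter-Glo luminescence quantified ATP loss after 24 h compound treatment of LYMP2-003 lymphoblastoid cells at 37 C. Titration series were fitted with the standard Hill equation to give AC50.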

[6] = Cell Viability - LYMP2-004 (AID 966); also: nearly all actives have a fitted effect of over 65% in size
Method in brief: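 Acute toxicity is scored as a concentration-dependent drop in intracellular ATP, quantified by luciferase luminescence, in human lymphoblastoid cells exposed to compound for 24 hr. AC50 derives from Hill-equation modelling.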

[7] = Cell Viability - LYMP2-005 (AID 967)
Method in brief: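 LYMP2-005 human lymphoblastoid cells (2500/well) were treated with compounds for 24 h at 37 C. Intracellular ATP was then measured by CellTiter-Glo luminescence after 30 min at room temperature. AC50 values came from Hill-equation fits of qHTS concentration-response data.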
Potency is read from the fitted curve at half-maximal effect.

Structure (SMILES)	Potency [1]	Potency [2]	Potency [3]	Potency [4]	Potency [5]	Potency [6]	Potency [7]
CCCCCCCCOC(=O)c1ccccc1C(=O)OCCCCCCCC	inactive	inactive	inactive	inactive	inactive	inactive	inactive
[Cl-].[Cl-].[Hg+2]	10 µM (active)	15.8 µM (active)	7.94 µM (active)	1 µM (active)	0.794 µM (active)	0.251 µM (active)	0.501 µM (active)
CC(C)(C)c1cc(O)ccc1O	inactive	inactive	inactive	inactive	inactive	39.8 µM (active)	–
CC(C)Nc1ccc(Nc2ccccc2)cc1	25.1 µM (active)	50.1 µM (active)	50.1 µM (active)	31.6 µM (active)	39.8 µM (active)	39.8 µM (active)	–
O=C1C2CC=CCC2C(=O)N1SC(Cl)(Cl)Cl (stereo not drawn)	6.31 µM (active) and 5.01 µM (active)	12.6 µM (active) and 10 µM (active)	12.6 µM (active)	20 µM (active)	12.6 µM (active)	10 µM (active)	12.6 µM (active)
COc1ccc2c(c1OC)C(=O)OC2C1c2cc3c(cc2CCN1C)OCO3 (stereo not drawn)	inactive	inactive	inactive	inactive	inactive	inactive	inactive
C=CCN=C=S	inactive	inactive	inactive	inactive	inactive	inactive	inactive
S=C=S	inactive	inactive	inactive	inactive	inactive	inactive	inactive
CC(C)CCON=O	inactive	inactive	inactive	inactive	inactive	inactive	inactive
Oc1cc(Cl)c(Cl)cc1Cl	inactive	inactive	inactive	inactive	inactive	inactive	inactive
